# Reference: PubChem BioAssay
# The list shows a part of the results. Calls of active or inactive are those of the source.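 How the source made its calls, unless noted: active means reconfirmed compounds whose average cytotoxicity reaches 50% or more; inactive means the rest.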
# Assays:
# [1] = PPC-1 cell viability loss – ATP content luminescence, cytotoxicity control for TRAIL apoptosis potentiator project, confirmation (AID 1447); details: PPC-1 viability, ATPlite luminescence, overnight; at 5 µM; stronger effect = higher value;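 further: 0% = DMSO-treated cells and 100% = wells holding medium but no cells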
# [2] = lowers stimulated NF-kB luciferase signal in Jurkat – cell-based, luminescence, single concentration, T-cell NF-kB inhibitor project, confirmation (AID 435020;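 active means inhibition reaching about 45% at 4 µM in either replicate, limit read from the data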;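 further: plate controls were PMA/ionomycin stimulated DMSO wells for no effect and unstimulated DMSO wells for full effect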); details: PMA/ionomycin-induced, 16 h, at 4 µM, stronger effect = higher value
# [3] = target: Sentrin-specific protease 8 (Homo sapiens) (UniProt Q96LD8); experiment: human SENP8 peptidase blockers, hit retest – biochemical, luminescence, single concentration, confirmation (AID 488912;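 active means mean inhibition across replicates above about 50%, limit read from the data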); details: Recombinant SENP8, Z-RLRGG-aminoluciferin luminescence, 60 min; at 12.5 µM; stronger effect = higher value
# [4] = target: Sentrin-specific protease 6 (Homo sapiens) (UniProt Q9GZR1); experiment: inhibition of human SENP6 catalytic domain – biochemical, luminescence, single concentration, confirmation (AID 488915;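 active means mean inhibition above about 50% in the one-dose retest, limit read from the data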); details: recombinant SENP6, Z-RLRGG-aminoluciferin luminescence; at 12.5 µM; stronger effect = higher value
# [5] = target: Sentrin-specific protease 7 (Homo sapiens) (UniProt Q9BQF6); experiment: human SENP7 peptidase blockers, hit retest – biochemical, luminescence, single concentration, confirmation (AID 488917;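 active means mean inhibition above about 50% in the one-dose retest, limit read from the data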); details: recombinant SENP7, Z-RLRGG-aminoluciferin luminescence, 40 min; at 12.5 µM; stronger effect = higher value
# [6] = target: Caspase-3 (Homo sapiens) (UniProt P42574); experiment: human caspase-3 activity blockade, out-of-family – biochemical, single concentration, selectivity assay for SENP inhibitor project, confirmation (AID 488918;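 active means mean inhibition above about 50%, limit read from the data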;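 further: plate controls were enzyme with DMSO for no effect and wells without caspase-3 for full effect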); details: purified caspase-3, Z-DEVD-aminoluciferin luminescence, 60 min; at 12.5 µM; stronger effect = higher value
# [7] = Ultra-Glo luciferase signal interference – biochemical, single concentration, SENP8 reaction pre-completed, artefact control for SENP inhibitor project, confirmation (AID 488919;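 active means mean inhibition above about 50% when retested at one dose, limit read from the data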;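 further: plate controls were DMSO wells with completed reaction for no effect and substrate without enzyme for full effect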); details: Pre-incubated SENP8/Z-RLRGG-aminoluciferin, luciferase luminescence interference; at 12.5 µM; stronger effect = higher value
# [8] = Brca1-Bard1 BiLC signal decrease – luminescence, single concentration, counter-screen for Mdm2/MdmX interaction inhibitor project, confirmation (AID 504668; call rule not given here); details: Brca1/Bard1 bimolecular luciferase complementation counterscreen, at 8 µM, stronger effect = higher value
# [9] = inhibition of PEG-3 promoter luciferase signal – cell-based, HeLa, luciferase reporter, single concentration, confirmation (AID 602417;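 active means at 20 µM dose, 40% or more inhibition averaged across four replicates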); details: HeLa PEG-Prom luciferase reporter, luminescence, overnight; at 20 µM; stronger effect = higher value
# [10] = HIF-2a driven luciferase blockers, single dose – luminescence, 786-0 RCC cells, confirmation (AID 651580;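 active means mean inhibition across four replicates of at least 40 percent at the single tested concentration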); details: HIF-2a luciferase reporter luminescence, overnight, at 18.8 µM, stronger effect = higher value
# [11] = HIF-1a luciferase reporter signal reduction – MiaPaCa-2 cells, single concentration, counter-screen for HIF-2a inhibitor project, confirmation (AID 651589;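 active means mean inhibition of the reporter signal across four replicates at the single tested dose of 50% or more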); details: MiaPaCa-2 HIF-1a luciferase reporter, desferoxamine, overnight; at 18.8 µM; stronger effect = higher value
# [12] = target: PEG-3 (UniProt Q6IN02); experiment: inhibition of PEG-3 promoter-driven reporter – cell-based, HeLa, luciferase, CREF/GAPDH counter-screen panel, dose response (AID 624167); details: CREF/GAPDH counter-screens; HeLa PEG-Prom luciferase reporter, overnight, run 1, dose range 1, at 100 µM (top of the series) unless noted
# [13] = target: PEG-3 (UniProt Q6IN02); experiment: as above; details: CREF/GAPDH counter-screens; HeLa PEG-Prom luciferase reporter, overnight, run 2, dose range 1, at 100 µM (top of the series) unless noted
# [14] = test system: Rat fibroblasts (CREF); experiment: as above; details: CREF/GAPDH counter-screens; run 1, dose range 1, at 100 µM (top of the series)
# [15] = test system: Rat fibroblasts (CREF); experiment: as above; details: CREF/GAPDH counter-screens; run 2, dose range 1, at 100 µM (top of the series)
# [16] = target: Tumor necrosis factor receptor superfamily member 10B (Homo sapiens) (UniProt O14763); experiment: viability loss of caspase-8 NB7 cells with TRAIL – with/without TRAIL, luminescence panel, confirmation (AID 651596; in the data active means activity above about 50%); details: NB7 neuroblastoma + caspase-8, TRAIL sensitization, NB7 Caspase-8, with TRAIL, mean of runs, at 10 µM, stronger effect = higher value
# [17] = as above; details: NB7 neuroblastoma + caspase-8, without TRAIL, NB7 Caspase-8, without TRAIL, mean of runs, at 10 µM
# [18] = target: COP9 signalosome complex subunit 5 (Homo sapiens) (UniProt Q92905); experiment: blockers of CSN-driven cullin deneddylation – biochemical, fluorescence polarization, single concentration, SCF-Nedd8OG substrate, confirmation (AID 720654; in the data active means inhibition above about 50%;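 further: 0% = DMSO with enzyme and 100% = no enzyme wells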); details: Csn5 deneddylation of SCF-Nedd8OG, 90 min, at 16.6 µM, stronger effect = higher value
# [19] = target: 72 kDa type IV collagenase (Homo sapiens) (UniProt P08253); experiment: human MMP-2 inhibitors, single-point check – biochemical, fluorescence, single concentration, counter-screen for CSN deneddylation inhibitor project, confirmation (AID 720655;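 active means corrected plate-normalized z-score of 5 or more, or -5 or less, or inhibition of 15% or more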;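 further: plate controls were DMSO wells with enzyme for no effect and buffer wells lacking MMP-2 for full effect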); details: recombinant MMP-2, FRET substrate fluorescence, 60 min; at 16.6 µM
# [20] = target: Prothrombin (Bos taurus) (UniProt P00735); experiment: thrombin cleavage blockers, FP readout – biochemical, fluorescence polarization, single concentration, counter-screen for CSN deneddylation inhibitor project, confirmation (AID 720656;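 active means inhibition at or above a set limit, with a fluorescence interference ratio between 0.5 and a set maximum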); details: bovine thrombin cleavage of Ub4-pepOG, at 16.6 µM, stronger effect = higher value
# Sequence of Prothrombin (Bos taurus) (P00735 whole entry, looked up): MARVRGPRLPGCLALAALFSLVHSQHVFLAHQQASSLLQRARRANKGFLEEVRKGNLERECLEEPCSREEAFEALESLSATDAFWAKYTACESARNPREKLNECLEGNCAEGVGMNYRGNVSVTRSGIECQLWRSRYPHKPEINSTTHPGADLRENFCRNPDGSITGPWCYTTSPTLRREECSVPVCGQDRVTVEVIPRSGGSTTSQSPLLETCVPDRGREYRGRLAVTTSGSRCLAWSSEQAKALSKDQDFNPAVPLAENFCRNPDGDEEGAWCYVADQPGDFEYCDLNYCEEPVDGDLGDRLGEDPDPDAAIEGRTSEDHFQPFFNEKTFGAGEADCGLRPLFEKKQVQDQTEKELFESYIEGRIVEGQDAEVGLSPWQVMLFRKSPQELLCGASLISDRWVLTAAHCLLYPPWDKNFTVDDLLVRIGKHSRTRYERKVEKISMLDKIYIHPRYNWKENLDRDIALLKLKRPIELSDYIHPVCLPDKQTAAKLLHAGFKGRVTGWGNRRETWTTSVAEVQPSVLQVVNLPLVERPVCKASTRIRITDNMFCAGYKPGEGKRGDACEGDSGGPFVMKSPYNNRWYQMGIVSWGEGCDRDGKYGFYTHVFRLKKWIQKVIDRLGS
# Sequence of Sentrin-specific protease 7 (Homo sapiens) (Q9BQF6 706-1050 limits assumed): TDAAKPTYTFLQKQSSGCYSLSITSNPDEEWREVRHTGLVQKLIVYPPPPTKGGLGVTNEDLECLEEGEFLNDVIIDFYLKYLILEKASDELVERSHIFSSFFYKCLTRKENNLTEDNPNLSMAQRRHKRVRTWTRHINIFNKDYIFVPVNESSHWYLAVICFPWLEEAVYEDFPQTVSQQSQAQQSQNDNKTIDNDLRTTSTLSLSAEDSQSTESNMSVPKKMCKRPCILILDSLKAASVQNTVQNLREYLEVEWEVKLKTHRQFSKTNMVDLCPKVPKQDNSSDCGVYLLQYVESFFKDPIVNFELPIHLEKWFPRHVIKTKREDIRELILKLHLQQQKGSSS
# Sequence of Sentrin-specific protease 6 (Homo sapiens) (Q9GZR1 628-1112 limits assumed): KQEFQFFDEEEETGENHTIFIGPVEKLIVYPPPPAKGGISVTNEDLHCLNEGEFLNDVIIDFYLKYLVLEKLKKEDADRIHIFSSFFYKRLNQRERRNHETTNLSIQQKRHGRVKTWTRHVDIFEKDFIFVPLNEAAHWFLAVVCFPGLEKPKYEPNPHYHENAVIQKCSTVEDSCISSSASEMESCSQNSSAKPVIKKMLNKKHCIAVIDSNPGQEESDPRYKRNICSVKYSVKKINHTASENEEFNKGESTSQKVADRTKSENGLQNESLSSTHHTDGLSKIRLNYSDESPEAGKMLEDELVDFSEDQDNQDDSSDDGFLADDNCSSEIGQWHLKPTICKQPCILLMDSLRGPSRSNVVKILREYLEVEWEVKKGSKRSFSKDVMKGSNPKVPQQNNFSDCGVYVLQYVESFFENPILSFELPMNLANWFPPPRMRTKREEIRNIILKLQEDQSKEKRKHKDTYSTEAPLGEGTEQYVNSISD
# Sequence of Caspase-3 (Homo sapiens) (P42574 28-227 limits assumed): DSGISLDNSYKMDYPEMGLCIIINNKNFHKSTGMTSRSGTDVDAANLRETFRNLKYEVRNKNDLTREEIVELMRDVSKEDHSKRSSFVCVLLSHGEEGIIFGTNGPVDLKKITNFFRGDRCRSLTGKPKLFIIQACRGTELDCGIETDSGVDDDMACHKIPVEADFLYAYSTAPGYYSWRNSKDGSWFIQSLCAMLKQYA
# Sequence of PEG-3 (Q6IN02 whole entry, looked up): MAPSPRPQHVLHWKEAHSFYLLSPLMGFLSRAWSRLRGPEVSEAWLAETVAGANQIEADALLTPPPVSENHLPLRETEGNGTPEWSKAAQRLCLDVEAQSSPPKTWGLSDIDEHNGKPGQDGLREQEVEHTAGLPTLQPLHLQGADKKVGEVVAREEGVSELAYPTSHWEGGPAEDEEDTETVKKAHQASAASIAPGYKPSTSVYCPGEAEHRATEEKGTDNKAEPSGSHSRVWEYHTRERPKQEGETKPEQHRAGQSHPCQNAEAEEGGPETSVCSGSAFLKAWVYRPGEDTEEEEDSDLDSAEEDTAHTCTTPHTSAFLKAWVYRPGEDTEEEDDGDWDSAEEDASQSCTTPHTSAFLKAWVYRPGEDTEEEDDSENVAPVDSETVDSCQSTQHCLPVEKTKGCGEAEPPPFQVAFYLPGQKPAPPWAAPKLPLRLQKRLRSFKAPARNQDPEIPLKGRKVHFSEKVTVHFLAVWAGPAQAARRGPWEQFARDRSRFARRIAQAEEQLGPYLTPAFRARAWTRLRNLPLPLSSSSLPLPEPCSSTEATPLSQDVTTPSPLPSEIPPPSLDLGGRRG
# Sequence of Tumor necrosis factor receptor superfamily member 10B (Homo sapiens) (O14763 whole entry, looked up): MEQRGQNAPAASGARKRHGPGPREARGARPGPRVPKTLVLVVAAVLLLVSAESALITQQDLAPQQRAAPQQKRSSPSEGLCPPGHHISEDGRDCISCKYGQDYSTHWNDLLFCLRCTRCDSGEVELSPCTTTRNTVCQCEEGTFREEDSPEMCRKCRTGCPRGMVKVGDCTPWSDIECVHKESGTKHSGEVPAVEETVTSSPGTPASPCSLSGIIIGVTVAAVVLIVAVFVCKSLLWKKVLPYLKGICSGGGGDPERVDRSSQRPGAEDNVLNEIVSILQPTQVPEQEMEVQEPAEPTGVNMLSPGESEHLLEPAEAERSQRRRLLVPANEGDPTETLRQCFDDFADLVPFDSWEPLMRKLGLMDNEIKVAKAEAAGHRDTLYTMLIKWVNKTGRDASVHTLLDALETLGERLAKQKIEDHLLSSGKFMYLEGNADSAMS
# Sequence of Sentrin-specific protease 8 (Homo sapiens) (Q96LD8 whole entry, looked up, the tested form may be a part): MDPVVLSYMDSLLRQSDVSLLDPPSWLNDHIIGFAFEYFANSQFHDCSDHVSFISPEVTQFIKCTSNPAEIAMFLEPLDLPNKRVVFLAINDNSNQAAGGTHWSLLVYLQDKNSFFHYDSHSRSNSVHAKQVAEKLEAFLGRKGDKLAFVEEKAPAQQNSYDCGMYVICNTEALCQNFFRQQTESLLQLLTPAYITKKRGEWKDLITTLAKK
# Sequence of 72 kDa type IV collagenase (Homo sapiens) (P08253 whole entry, looked up): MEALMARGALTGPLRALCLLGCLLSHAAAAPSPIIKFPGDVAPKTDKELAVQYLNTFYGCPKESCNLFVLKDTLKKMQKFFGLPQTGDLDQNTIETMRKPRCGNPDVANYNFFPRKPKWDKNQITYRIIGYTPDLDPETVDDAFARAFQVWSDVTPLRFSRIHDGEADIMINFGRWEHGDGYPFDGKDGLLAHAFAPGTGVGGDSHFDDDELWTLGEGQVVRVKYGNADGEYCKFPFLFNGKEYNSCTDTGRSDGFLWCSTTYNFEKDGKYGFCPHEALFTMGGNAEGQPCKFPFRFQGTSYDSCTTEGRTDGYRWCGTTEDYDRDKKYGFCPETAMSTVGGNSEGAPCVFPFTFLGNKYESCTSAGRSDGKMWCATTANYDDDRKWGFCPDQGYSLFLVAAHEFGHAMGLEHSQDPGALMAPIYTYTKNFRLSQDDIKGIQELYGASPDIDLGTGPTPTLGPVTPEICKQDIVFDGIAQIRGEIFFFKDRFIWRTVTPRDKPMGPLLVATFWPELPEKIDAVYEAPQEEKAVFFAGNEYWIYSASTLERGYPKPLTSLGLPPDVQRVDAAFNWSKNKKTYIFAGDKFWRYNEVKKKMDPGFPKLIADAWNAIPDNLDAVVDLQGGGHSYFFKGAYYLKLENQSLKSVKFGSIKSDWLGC
# Sequence of COP9 signalosome complex subunit 5 (Homo sapiens) (Q92905 whole entry, looked up, one chain of several): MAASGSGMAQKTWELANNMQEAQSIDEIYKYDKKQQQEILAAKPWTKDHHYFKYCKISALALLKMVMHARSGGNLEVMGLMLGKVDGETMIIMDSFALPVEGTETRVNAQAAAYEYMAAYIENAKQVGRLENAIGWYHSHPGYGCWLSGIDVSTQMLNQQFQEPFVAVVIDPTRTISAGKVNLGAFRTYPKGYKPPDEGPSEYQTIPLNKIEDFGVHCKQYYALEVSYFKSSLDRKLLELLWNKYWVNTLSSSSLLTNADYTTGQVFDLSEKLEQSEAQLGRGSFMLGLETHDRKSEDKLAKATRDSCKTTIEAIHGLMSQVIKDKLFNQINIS
compound,measurement,setting,value
O=C(O)CCCC(=O)Nc1ccccc1-n1ccnc1,cytotoxicity,[1],-3.3% (inactive)
C=CCn1c(C)cc(C2=NNC(=NCC)SC2)c1C,cytotoxicity,[1],88% (active)
same,inhibition,[2],67.5% (active)
same,inhibition,[3],-3.3% (inactive)
same,inhibition,[4],1% (inactive)
same,inhibition,[5],8% (inactive)
same,inhibition,[6],1.7% (inactive)
same,inhibition,[7],-1% (inactive)
same,inhibition,[8],24.4% (active)
same,inhibition,[9],95.2% (active)
same,inhibition,[10],98.7% (active)
same,inhibition,[11],104% (active)
same,inhibition,[12],99.4%
same,inhibition,[13],98.1%
same,inhibition,[14],98.4%
same,inhibition,[15],98.1%
same,activity,[16],93.8%
same,activity,[17],90.7%
COc1ccc(-c2cc(C(=O)n3cnc4ccccc43)c3ccccc3n2)cc1,cytotoxicity,[1],33.1% (inactive)
CS(=O)(=O)N1CCN(C(=O)c2cc3ccccc3oc2=O)CC1,cytotoxicity,[1],9.4% (inactive)
COc1ccc(C(=O)/C=C/Nc2ccccn2)cc1,cytotoxicity,[1],76.8% (active)
same,inhibition,[2],-78.9% (inactive)
same,inhibition,[3],97.4% (active)
same,inhibition,[4],98% (active)
same,inhibition,[5],102% (active)
same,inhibition,[6],97% (active)
same,inhibition,[7],96.4% (active)
same,inhibition,[9],57.9% (active)
same,inhibition,[10],80.7% (active)
same,inhibition,[11],79.7% (active)
same,inhibition,[12],95.5%
same,inhibition,[13],94.2%
same,inhibition,[14],96.2%
same,inhibition,[15],96.7%
same,activity,[16],81.4%
same,activity,[17],68.6%
O=C(NCC12CC3CC(C1)CC(CNC(=O)N1CCCC1)(C3)C2)N1CCCC1,cytotoxicity,[1],-1.2% (inactive)
O=C(Nc1cccc(O)c1)c1ccc(C(=O)c2ccccc2)o1,cytotoxicity,[1],18.6% (inactive)
CCOC(=O)c1c(C)[nH]c2c1-c1ccccc1C(=O)C2=O,cytotoxicity,[1],96.4% (active)
Cn1c(C(=O)NCCCN2CCN(c3cccc(Cl)c3)CC2)cc2c(=O)n(C)c3ccccc3c21,cytotoxicity,[1],15% (inactive)
CCC(C)Cn1c(O)cc2nn(-c3nc4ccccc4s3)c(=O)c-2c1C (stereo not drawn),cytotoxicity,[1],53.8% (active)
same,inhibition,[9],94.5% (active)
same,inhibition,[18],102% (active)
same,inhibition,[19],16% (active)
same,inhibition,[20],-1.66% (inactive)
same,inhibition,[12],99%
same,inhibition,[13],101%
same,inhibition,[14],72.9%
same,inhibition,[15],68.7%
Cn1c(-c2ccc(C(F)(F)F)cc2)cc2onc(-c3ccccc3)c2c1=O,inhibition,[2],-121% (inactive)
Clc1ccc2nc(-c3ccccc3)nc(C(Cl)Cl)c2c1,cytotoxicity,[1],76.5% (active)
same,inhibition,[10],-30.4% (inactive)
same,inhibition,[11],104% (active)
COc1cc(N=Cc2c(O)[nH]c3ccccc23)cc(OC)c1OC,inhibition,[2],-14% (inactive)
COc1cc(SC)ccc1C(=O)Nc1nc(C)cs1,cytotoxicity,[1],95.8% (active)
same,inhibition,[3],89.6% (active)
same,inhibition,[4],98.7% (active)
same,inhibition,[5],100% (active)
same,inhibition,[6],95.3% (active)
same,inhibition,[7],46.2% (inactive)
same,inhibition,[9],83% (active)
same,inhibition,[10],92.8% (active)
same,inhibition,[11],96.9% (active)
same,inhibition,[12],96.4%
same,inhibition,[13],95.2%
same,inhibition,[14],98.6%
same,inhibition,[15],99.8%
same,activity,[16],98.2%
same,activity,[17],97.8%
COc1ccc(CS(=O)/C(Cl)=C(/Cl)C(=O)Nc2ccc(OC)nc2)cc1 (stereo not drawn),inhibition,[2],95.7% (active)
Cc1ccc(-c2cc(C(=O)N/N=C/C=C/c3ccco3)c3ccccc3n2)cc1C,cytotoxicity,[1],56.4% (active)
same,activity,[16],59.7%
same,activity,[17],70.4%
COc1ccc(NC(=O)/C(Cl)=C(/Cl)S(=O)Cc2ccc(C)cc2)cn1 (stereo not drawn),inhibition,[2],100% (active)
Cc1ccc2nc(-c3ccc(NC(=O)CN(C)S(=O)(=O)c4ccccc4)cc3)sc2c1,inhibition,[2],-82.4% (inactive)
COc1ccc(C)c(Cn2c(-c3nonc3N)nc3ccccc32)c1,inhibition,[2],44.8% (inactive)
Cc1nc2cc(NC(=O)Nc3cccc(F)c3)ccc2n1C,cytotoxicity,[1],51.2% (active)
same,activity,[16],72.3%
same,activity,[17],65.2%
Cn1c(-c2ccco2)nc2cc3ccccc3cc21,cytotoxicity,[1],89.1% (active)
same,inhibition,[3],3.5% (inactive)
same,inhibition,[4],99.6% (active)
same,inhibition,[5],103% (active)
same,inhibition,[6],98.1% (active)
same,inhibition,[7],98.1% (active)
Cc1ccc(O)c(NC(=O)COc2cc(C)ccc2C)c1,inhibition,[2],0.55% (inactive)
O=C(Nc1ccc(NC(=O)c2cccs2)cn1)c1ccco1,cytotoxicity,[1],42.1% (inactive)
same,activity,[16],63.1%
same,activity,[17],71.5%
Cc1nnc(N/N=C/c2ccccn2)[nH]c1=O,inhibition,[2],63.8% (active)
Cn1c(=NC(=O)c2cnccn2)sc2ccccc21,cytotoxicity,[1],50.8% (active)
same,activity,[16],57.3%
same,activity,[17],53.5%
O=c1oc(/C=C/c2ccccc2)nc2ccccc12,cytotoxicity,[1],57.5% (active)
same,activity,[16],76.2%
same,activity,[17],79.7%
Cc1ccc(-c2cn3cc(C)ccc3n2)cc1,cytotoxicity,[1],85.8% (active)
same,inhibition,[3],54.3% (active)
same,inhibition,[4],91.7% (active)
same,inhibition,[5],101% (active)
same,inhibition,[6],95% (active)
same,inhibition,[7],39.4% (inactive)
same,inhibition,[8],29% (active)
same,inhibition,[9],82% (active)
same,inhibition,[12],96.6%
same,inhibition,[13],96.4%
same,inhibition,[14],98.1%
same,inhibition,[15],96.8%
